PubChem BioAssay AID720 (The Scripps Research Institute Molecular Screening Center, 2007)
In all, about 97,000 compounds went through this assay and about 140 (0.14%) were called active.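 Rule for the calls: active = inhibition above the screen-wide mean inhibition plus 3 SD (cut at about 15% in these data); inactive = the rest.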 The list comes from a sample in which actives are over-represented; it also holds similar structures and randomly drawn compounds.

Molecular target: Ephrin type-B receptor 4 (Homo sapiens) (UniProt P54760)
Sequence (P54760 whole entry, looked up): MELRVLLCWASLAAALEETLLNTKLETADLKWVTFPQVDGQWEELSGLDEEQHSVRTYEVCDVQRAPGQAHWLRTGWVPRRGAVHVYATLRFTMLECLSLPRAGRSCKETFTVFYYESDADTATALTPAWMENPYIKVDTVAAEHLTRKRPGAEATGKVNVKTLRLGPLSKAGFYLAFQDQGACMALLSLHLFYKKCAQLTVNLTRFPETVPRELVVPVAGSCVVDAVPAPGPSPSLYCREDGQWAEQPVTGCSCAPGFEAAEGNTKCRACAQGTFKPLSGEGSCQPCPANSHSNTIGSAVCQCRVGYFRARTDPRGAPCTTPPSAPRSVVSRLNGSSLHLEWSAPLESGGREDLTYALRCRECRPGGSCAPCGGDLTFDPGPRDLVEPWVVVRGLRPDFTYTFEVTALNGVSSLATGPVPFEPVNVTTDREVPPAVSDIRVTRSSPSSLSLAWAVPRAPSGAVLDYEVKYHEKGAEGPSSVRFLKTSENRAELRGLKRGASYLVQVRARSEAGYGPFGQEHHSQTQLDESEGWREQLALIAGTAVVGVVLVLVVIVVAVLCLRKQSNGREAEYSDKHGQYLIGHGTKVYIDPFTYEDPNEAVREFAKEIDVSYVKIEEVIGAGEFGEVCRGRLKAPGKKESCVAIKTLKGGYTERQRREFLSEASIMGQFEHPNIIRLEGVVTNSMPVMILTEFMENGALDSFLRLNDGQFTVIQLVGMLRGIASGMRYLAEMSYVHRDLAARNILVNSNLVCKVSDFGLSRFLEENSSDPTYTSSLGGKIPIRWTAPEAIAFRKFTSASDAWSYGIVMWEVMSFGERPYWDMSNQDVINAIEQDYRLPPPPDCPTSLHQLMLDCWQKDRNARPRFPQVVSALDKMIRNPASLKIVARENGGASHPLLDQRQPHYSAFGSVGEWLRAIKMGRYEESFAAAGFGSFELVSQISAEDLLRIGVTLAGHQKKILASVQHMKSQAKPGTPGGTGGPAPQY
Test: EphB4-ephrin-B2 interaction antagonists, primary screen, biochemical, TNYL-RAW peptide probe, fluorescence polarization (AID 720);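 note: 0% = DMSO wells and 100% = excess unlabeled TNYL-RAW peptide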
Settings: EphB4 LBD / TNYL-RAW-Alexa532 peptide, at 7 µM, stronger effect = higher value

inhibition, inactive:
CCCc1nnc(NC(=O)c2cccs2)s1 -2.26%, CCOc1cc(NC(=O)c2cnccn2)c(OCC)cc1NC(=O)c1ccc(C)cc1 -6.39%, COC(=O)c1ccc(CSc2ccc3nnc(-c4ccccc4)n3n2)o1 -1.52%, COCCN(C(=O)c1ccco1)c1nnc(-c2ccc(OC)cc2)s1 0.8%, CCn1cc(C(=O)N/N=C(/C)c2ccc(F)cc2)c(=O)c2cc(F)c(N3CCCC3)cc21 5.77%, COc1ccc2c(c1)C(C)=CC(C)(C)N2C(=O)Nc1ccccc1 6.35%, O=C(COC(=O)c1n[nH]c2ccccc12)NCc1ccccc1 1.83%, CC(=O)Oc1ccc(NC(=O)CCC2CCCCC2)c(C(=O)O)c1 4.49%, C=CCN1C(=O)C(Cc2cccc(Cl)c2)S/C1=N/N=C/c1ccco1 (stereo not given) 2.87%, CCc1c(-c2ccccc2)nc(N)c(C#N)c1-c1cccs1 -6.33%, O=C(CSCc1ccc([N+](=O)[O-])cc1)NCCSCc1ccccc1 4.49%, CC(C)Cc1oc(C(=O)O)cc1CN -0.3%, Cc1cccc(C)c1NC(=O)CCS(=O)(=O)c1cccc2nsnc12 7.08%, COC(=O)Cc1cc(=O)oc2c(C)c(O)ccc12 -7.76%, CC1=CC(C)(C)Nc2ccc(OC(=O)C(Cc3ccccc3)N3C(=O)C4CCCCC4C3=O)cc21 (stereo not given) -0.93%, Cc1ccc2c(Cl)c(C(=O)NCCCn3ccnc3)sc2c1 8.67%, O=[N+]([O-])c1ccc(N2CCN(S(=O)(=O)c3ccc4ccccc4c3)CC2)cc1NCc1ccco1 0.12%, O=S(=O)(Cc1cc(Sc2ccccc2)nc(-c2ccccc2)n1)c1ccccc1 -3.64%, CCOC(=O)c1cnc(SCC(=O)Nc2cccc(OC)c2)nc1N 9.83%, COc1ccc(OCCCC(=O)Oc2ccc(OC)cc2)cc1 5.05%, CCOc1ccc(NC(=O)CCS(=O)(=O)c2ccc3c(c2)CCCN3C(=O)CC)cc1 8.53%, CC(=O)Nc1cccc(/C(C)=N/NC(=O)c2ccccc2Cl)c1 2.34%, COc1ccc(NC(=O)NC2CC3CCCC(C2)N3Cc2ccccc2)cc1 (stereo not given) -5.24%, O=C1CCCC2=C1C(c1ccccc1)n1c(s/c(=C/c3cccc(F)c3)c1=O)=N2 (stereo not given) 1.22%, CC(C)(C)n1nnnc1C(c1ccc(Cl)cc1)N1CCSCC1 (stereo not given) 3.05%, O=C(Nc1sc2c(c1-c1nc3ccccc3[nH]1)CCCC2)C1CC1 -2.93%, Cc1ccc(/C=N\n2c(-c3ccccc3)n[nH]c2=S)s1 -7.78%, CC(C)CC(N=C1NC(C)(C)Cc2ccccc21)C(=O)O (stereo not given) 0.51%, Cc1ccc(NC(=S)N/N=C2/CCCc3c(C)cc(C)cc32)cc1 0.47%, O=C(c1cc2sccc2n1Cc1ccc(F)cc1)N1CCc2ccccc21 4.78%, Cc1cc(=O)oc2cc(OC(C)C(=O)Nc3ccc(N4CCOCC4)cc3)ccc12 (stereo not given) 8.06%, CCCCCCC12CCC(C(=O)O)(CC1)CC2 -4.95%, Cn1cnc([N+](=O)[O-])c1Nc1ccccc1O 2.1%, S=c1[nH]nc(CSCc2ccc(Cl)cc2Cl)n1-c1ccccc1 8.29%, Cc1ccc(C(=O)c2c(NC(=O)c3ccncc3)sc3c2CCCC3)cc1 1.3%, O=C(COC(=O)c1ccc(S(=O)(=O)N2CCc3ccccc3C2)cc1)NC(=O)NCc1ccco1 3.64%, Cn1c(CO)cnc1SCc1ccccc1 3.71%, c1ccc(-c2ccnc3nc(-n4cccc4)nn23)cc1 -2.67%, Cc1ccsc1/C=C1\SC(N2CCOCC2)=NC1=O -4.07%, Nc1nc(C23CC4CC(CC(C4)C2)C3)cs1 -1.67%, O=C(CSC1=Nc2ccccc2C2=NC(CC(=O)NCc3ccco3)C(=O)N12)NCc1ccco1 (stereo not given) -6.96%, Cc1cccc(NC(=S)Nc2ccc(Br)cc2)c1 1.26%, Cc1cccc(NC(=O)c2ccc(OCC(=O)NCc3ccccc3)cc2)c1C 0.02%, Cc1ccc2c(c1)-c1c(ssc1=S)C(C)(C)N2C(=O)CN1C(=O)c2ccccc2C1=O 10.6%, COc1ccc(CNC(=O)CCn2cccc2)cc1 -2.06%, CCCCNC(=O)CSc1nc2ccc(NC(=O)CSc3nnc(COc4ccccc4C)n3C)cc2s1 -4.14%, CCOC(=O)c1[nH]c(C)c(C(=O)OCC(=O)N2c3ccccc3CC2C)c1C (stereo not given) 2.53%, CCCc1nc2sc3c(c2c(=O)n1NC(=O)CCCl)CCCC3 2.57%, Oc1ccc(CNc2ccccc2O)cc1 -12.7%, Cc1ccc(SCC(=O)NC(=O)NCc2ccco2)c(C)c1 -1.3%, O=[N+]([O-])c1ccc(C=Nc2ccc(Cl)cc2Cl)s1 -0.13%, CCOC(=O)C1Sc2[nH]c(=O)sc2C(c2ccc(Cl)cc2)C1C(=O)OCC (stereo not given) 6.17%, Nn1c(Cc2cccc3ccccc23)nnc1SCC(=O)N1CC(=O)Nc2ccccc21 5.41%, CCc1cccc2c(C=C(C#N)C#N)cn(CC(=O)N3CCCCC3)c12 -0.37%, COc1ccc(CCNC(=O)COC(=O)c2ccc[nH]c2=O)cc1 -5.04%, CC(=O)c1cc2c(cc1NC(=O)CN1CCCCCC1)OCO2 -6.18%, CC(C)CNC(=O)CC(c1ccccc1)c1c(O)ccc2ccccc12 (stereo not given) 2.89%, COc1ccc(C(=O)OCC(=O)NCC2CCCCC2)cc1S(=O)(=O)N1CCCc2ccccc21 -0.59%, CC(C)Oc1ccc(Oc2ccc(C(F)(F)F)cn2)cc1 -4.38%

inhibition, active:
Oc1ccccc1/C=N/n1c(-c2cccs2)n[nH]c1=S 15.8%
